Laboratory results published in PubChem BioAssay AID720517 (National Center for Advancing Translational Sciences (NCATS), 2013).
Inconclusive results are not listed. Calls of active or inactive are those of the source. The call rests on the fitted dose curve; in most records, active means well fitted activation curve with a large enough effect; inconclusive means small, poorly fitted or top-dose-only effect; inactive means flat fitted curve, though single readings scatter.

Assay: qHTS for Inhibitors of Cell Surface uPA Generation: FP59 Counterscreen for Cherry-picked Compounds; further: 0% is about no effect
Conditions: FP59 anthrax toxin cytotoxicity counterscreen, cells; series mostly up to 115 µM; activity (protection from FP59): at the top concentration

SMILES	activity (protection from FP59)
COc1ccccc1NNC(=O)C(O)(c1ccccc1OC)c1ccccc1OC	-1.17% (inactive)
CN1CC[C@]23c4ccccc4N[C@H]1[C@]21CCN(C)[C@H]3Nc2ccccc21	-1.45% (inactive)
Cc1ccnc(NS(=O)(=O)c2ccc(NC(=O)C3C4C=CC(C4)C3C(=O)O)cc2)n1 (centres undefined)	-0.562% (inactive)
C=CCc1cc(S(=O)(=O)c2ccc(O)c(CC=C)c2)ccc1O	0.647% (inactive)
COCC(=O)N1CCC(n2nccc2NC(=O)c2ccccc2OC)CC1	-1.56% (inactive)
CCN(CC)S(=O)(=O)c1ccc(NC(=S)Nc2ccc(F)cc2)cc1	-1.33% (inactive)
Cc1cccc(NC(=O)C2CCCN(S(=O)(=O)c3cccc4cccnc34)C2)c1 (centres undefined)	-1.41% (inactive)
CCOc1cc(/C=N/Nc2cc(C)nc3ccc(C)cc23)ccc1O	-1.03% (inactive)
CC(=O)NS(=O)(=O)c1ccc(NC(=O)c2cccc(OCc3c(C)noc3C)c2)cc1	-1.47% (inactive)
COc1ccccc1N1CCN(C(=O)CCC(=O)N2CCN(c3ccc(F)cc3)CC2)CC1	-1.52% (inactive)
CCc1nc(SCC(N)=O)c2c(=O)n(C)c(=O)n(C)c2n1	-1.48% (inactive)
CCCCn1c(N)c(N(CCC(C)C)C(=O)c2sc3nc4n(c(=O)c3c2C)CCC4)c(=O)[nH]c1=O	-1.37% (inactive)
CN(C)c1cccc(Oc2nc3c(c(=O)n(C)c(=O)n3C)n2C)c1	-1.39% (inactive)
COc1ccc(NC(=O)c2cccnc2N2CCOCC2)cc1	-1.54% (inactive)
Cc1ccc2nc(-c3ccncc3)cc(C(=O)NCCc3ccc(F)cc3)c2c1	-1.48% (inactive)
Nc1cc(=O)[nH]c(SCC(=O)Nc2cccc([N+](=O)[O-])c2)n1	-1.38% (inactive)
C/C(=N\NC(=O)c1cccc([N+](=O)[O-])c1)c1cccnc1	-1.46% (inactive)
CC(=O)Nc1ccc(OS(=O)(=O)c2c(C)cc(C)cc2C)cc1	-1.2% (inactive)
CSc1nc(N)nc2c1ncn2CC(=O)NCC1CCCO1 (centres undefined)	-0.117% (inactive)
CCn1c(=O)cc(C(=O)OC)sc1=Nc1ccc(F)c(F)c1	-0.708% (inactive)

SMILES	activity (protection from FP59)
CCOC(=O)CC(=O)CSc1nc2c(C)c(C)ccc2cc1C	0.302% (inactive)
COc1ccc(-n2ncc3c(=O)n(CC(=O)NC(C)C)cnc32)cc1	-1.39% (inactive)
COc1ccc(C(=O)NCCCN2CCOCC2)cc1	-1.15% (inactive)
O=C(N/C(=C\c1cccc([N+](=O)[O-])c1)C(=O)N1CCOCC1)c1ccc([N+](=O)[O-])cc1	-0.98% (inactive)
C[C@@H]1O[C@@H](O[C@@H]2C(=O)c3c(O)cc(O)cc3O[C@H]2c2ccc(O)c(O)c2)[C@H](O)[C@H](O)[C@H]1O	-1.41% (inactive)
COc1ccc(CNCCC2(C(C)C)CCOC(C)(C)C2)cc1 (centres undefined)	-1.52% (inactive)
CCOC(=O)C1=C(C)N(Cc2ccccc2)C(=O)NC1c1ccc(OC)cc1 (centres undefined)	1.6% (inactive)
COc1cc(CNCCc2ccccc2)cc(Br)c1OCC(=O)Nc1ccccc1C	-0.583% (inactive)
COc1ccc2nc3c(cc2c1)c(NC(=O)C1CCCO1)nn3CC(C)C (centres undefined)	-1.28% (inactive)
C/C(=N\NC(=O)c1ccccc1)c1c(C)[nH]n(-c2ccccc2)c1=O	-0.532% (inactive)
COc1cc2cc(CN(CCN3CCOCC3)C(=O)Nc3ccc(F)cc3)c(=O)[nH]c2cc1OC	-1.42% (inactive)
O=C(Nc1c(C(=O)O)oc2ccc(Br)cc12)c1ccccc1	-0.512% (inactive)
CC(C)NC(=O)NC(=O)CN1C(=O)NC(Cc2c[nH]c3ccccc23)C1=O (centres undefined)	-1.2% (inactive)
COc1cc(SC)ccc1C(=O)OCc1nc2ccsc2c(=O)[nH]1	-1.26% (inactive)
CCC(COC)NC(=O)CCc1nnc(Cc2c[nH]c3ccccc23)o1 (centres undefined)	-1.37% (inactive)
CCCCN(CC)CCNC(=O)c1cc2cc3ccc(Cl)cc3nc2o1	-1.38% (inactive)
COc1cccc(C(=O)Cn2c(NCCCO)nc3ccccc32)c1	-1.55% (inactive)
O=C1c2ccccc2[C@@H]2C[C@H](NC34CC5CC(CC(C5)C3)C4)[C@@H](O)CCN12	-1.36% (inactive)
Cc1cnc(CNC(=O)C2CCC(=O)N(CCc3cccc(F)c3)C2)[nH]1 (centres undefined)	-1.19% (inactive)
